Measurements from ChEMBL document CHEMBL4513216, “Probing the Open Global Health Chemical Diversity Library for Multistage-Active Starting Points for Next-Generation Antimalarials” (ACS Infect Dis, 2020).
The whole screen tested about 69,000 compounds, of which about 8,600 (12%) showed an effect of 50% or more. Only a selection was taken, and strong results are over-represented in it overall.

The compounds below were run on Plasmodium berghei (assay: Screen against P. berghei liver stage (PbLuc), transformed with Luciferase, at 10uM). Details: tested at 10 uM.
Format: functional, HepG2

SMILES | INHIBITION
O=C1O[C@@H]2CN(Cc3ccccn3)C[C@@H]2N1CCCc1ccc(F)cc1 | 15.1%
O=C(c1cc(C2CC2)no1)N1C[C@@H]2CC[C@H]1CN(Cc1ccccn1)C2 | 5.87%
CN(C)CCN1C(=O)CCC12CCCN(C(=O)c1ccncc1F)C2 (stereo unspecified) | -24.1%
Cc1cnn(CC2CN(Cc3nnc(C(C)C)o3)CCO2)c1 (stereo unspecified) | 30.6%
O=C(C[S+]([O-])Cc1c(F)cccc1Cl)N1CCc2sccc2C1 (stereo unspecified) | -10.9%
CCc1nnsc1C(=O)N1CCN(CC(O)CC)CC1 (stereo unspecified) | 17.8%
CS(=O)(=O)NCc1cn2c(n1)CN(C(=O)c1ccc[nH]1)CC2 | 27.3%
Cc1cccc(NC(=O)[C@@H]2CCCN2Cc2cnc3ccccn23)n1 | 45.7%
O=C(O)CNC(=O)Cc1csc(-c2ccccc2F)n1 | 32.8%
CCc1nnc2n1CCN(CC(=O)N(CC)C1=CCCCC1)C2 | 24.6%
Cc1c(CN2CCCC(C(=O)c3ccccc3)C2)cc(C#N)n1C (stereo unspecified) | 7.97%
CN(C)C[C@H]1OC[C@@H]2CN(C(=O)NCc3cccnc3)CC[C@@H]21 | 5.63%
O=S(=O)(CC1CCCN1S(=O)(=O)C1CC1)c1ccccc1 (stereo unspecified) | 7.77%
COCCCS(=O)(=O)N1CCN(c2cccc(O)c2)CC1 | 14.6%
Cc1nc(-c2ccoc2)n(CC(=O)NCC(C)C)c1C | -8.28%
COc1ccc(CS(=O)(=O)CC(=O)NCC2CC2)cc1F | 19%
Fc1ccc(N2CCOC3(COCCN(c4ncccn4)C3)C2)cc1 (stereo unspecified) | 61.1%
COc1ccc(C(NCc2cccc(O)c2)C2CC2)cc1 (stereo unspecified) | 3.84%
CCN(CC)C(=O)c1ccn(COc2ccc(F)cc2)n1 | 1.04%
O=C(c1cc2c(s1)CCC2)N1CCC(c2ccncc2)CC1 | 32.3%
CC(C)CN1CCc2[nH]cnc2C12CCN(C(=O)c1cc[nH]n1)CC2 | 48.5%
Cc1noc(C2CCN(C(=O)c3cc(Cl)c(Cl)n3C)CC2)n1 | 16.6%
Cc1noc(C)c1CC(=O)NCCc1cccs1 | -26.9%

SMILES | INHIBITION
O=C(O)c1coc(COc2cccc3cnccc23)n1 | -2.46%
CCN(Cc1noc(CC(C)C)n1)Cc1ccccc1Cl | 50.8%
Cc1nc(C)n(C2CCCN(C(=O)c3ccc4[nH]nnc4c3)C2)n1 (stereo unspecified) | 21.9%
Cc1ccc(CNC(C)c2ccc(N3CCN(C)CC3)c(F)c2)o1 (stereo unspecified) | -11%
COCCC(=O)NCC1CCC(C(c2ccccn2)N(C)C)CC1 (stereo unspecified) | 3.48%
Cc1ccc(C(=O)N2CCc3ncnc(-c4cnn(C)c4)c3CC2)cn1 | -64.6%
NCCCC(=O)NCC1(O)CCCN(c2ccnc3cccnc23)C1 (stereo unspecified) | 4.35%
CCN1C[C@H]2[C@@H](C1)N(S(=O)(=O)c1cccnc1)CC[C@H]2OC | 59.1%
CC(C)Cc1cc(CNC(=O)c2cccc3c2NCCC3)no1 | 44.3%
CCCn1nccc1NC(=O)CN1CCc2c(nc(C3CC3)n2C)C1 | 5.7%
COc1cc(CN(C)Cc2cccnc2)c(SC)cc1OC | 54.7%
CN(C)c1ccc(CNC2(c3ccc(F)cc3)CCOCC2)cc1F | 55.6%
Clc1ccc2nc(N3CCC(NCCCC4CCOC4)CC3)sc2c1 (stereo unspecified) | 88.1%
Cc1ccc(C(=O)NC2CCCN(S(C)(=O)=O)C2)c(=O)[nH]1 (stereo unspecified) | 19.7%
COc1ccc(CN2CCCn3cnc(COC(C)C)c3C2)cc1 | 56.7%
CN(Cc1cnn(C)c1)C(=O)CCC(=O)c1ccc2c(c1)OCCO2 | 5.48%
CC(C)c1ccc(O)c(C(=O)N2CCN(Cc3cscn3)CC2)c1 | 54.9%
c1ccc(COC[C@H]2CC[C@H]3[C@H](CCN3Cc3ccco3)O2)nc1 | 51.3%
O=C1CC(c2ccccc2)c2cnn(C3CCCC3)c2N1 (stereo unspecified) | 68%
CCC(CC)Cn1ncc(N2CCOCC2)cc1=O | 23.8%
CCC1=N[C@@]2(CC[C@@H]3CN(CC(=O)N(C)C)C[C@@H]32)C(=O)N1CC1CC1 | -3.95%
CCn1cc(NC(=O)NCC(C)(C)N2CCc3ccccc3C2)cn1 | -31.8%
Cn1cnc2c1C(COCC1CCOCC1)CN(C1CCOCC1)C2 (stereo unspecified) | -0.569%

SMILES | INHIBITION
O=C(NCCNC1CCCC1)c1cccs1 | -0.902%
CN(C)C(C(=O)NCC1(O)CCCCC1)c1c(F)cccc1F (stereo unspecified) | -21.2%
Cc1ccc(NC2CCN(C(=O)c3ccco3)CC2)nn1 | -17%
COc1ccc(OCc2cc(C(=O)N3CCN[C@H](C)C3)n[nH]2)c(Cl)c1 | 65.1%
O=C(Cc1ccccn1)N1CCC2(CC1)CC(Oc1ccccn1)CO2 (stereo unspecified) | 14.2%
CC(=O)c1ccccc1-c1cc(C(=O)O)cc(S(=O)(=O)NC(C)C)c1 | -9.2%
O=C([C@H]1CCCO1)N1CC[C@@H](O)[C@@H]1Cc1ccccc1 | 21.1%
CC(C)c1nccn1C1CCCN(C(=O)CCc2cnn(C)c2)C1 (stereo unspecified) | 33.3%
CCS(=O)(=O)N1CCC(Nc2c(Cl)cccc2C#N)CC1 | 29.4%
Cc1ccccc1N(CC(=O)NCCc1nnc2n1CCC2)S(C)(=O)=O | -9.51%
C=c1ncsc1=C1NN=C(C2CCCN2C(=O)CCn2ccc(C)n2)O1 (stereo unspecified) | 21.95%
CC(C)C(=O)NCCC(=O)N1CCN(c2ccccn2)CC1 | 24.1%
COc1nc2c(cc1C(=O)N1CCCC1c1ccccn1)CCC2 (stereo unspecified) | 1.74%
CCc1ccc(C(=O)NC2CCc3nc(C)cn3C2)o1 (stereo unspecified) | 2.75%
C[C@@H]1CN(CC(C)(C)N2CCOCC2)CC[C@@]1(O)C1CCOCC1 | 27.7%
Cc1cnc2n(c1=O)CC(C(=O)NC1CC1)CS2 (stereo unspecified) | -14.6%
Cc1cnc2[nH]c(C(F)(F)F)c(CN3CCOCC3)c2c1 | -0.232%
Cc1ccc(S(=O)(=O)NC(=O)CCC(F)(F)F)cc1N(C)C | 13.139%
CNc1ncccc1CN1CCN(C)CC(C(=O)N(C)C)C1 (stereo unspecified) | 0.696%
Cc1cccc(S(=O)(=O)N2CC[C@H]3[C@H]2CCN3c2ncccn2)c1 | 5.36%
Cc1nnc(NC(=O)N2CCCCC2CCO)s1 (stereo unspecified) | 44.3%
Cc1nn2c(NC(=O)CSc3ncccn3)csc2nc1=O | 3.77%
COc1ccc(CN(C)[C@@H]2CN(C(=O)c3cccnc3)C[C@H]2O)cc1 | 52%

SMILES | INHIBITION
CC(=O)NCC(=O)N1Cc2c(-c3cccc(C)c3)nc(N)nc2C1C (stereo unspecified) | 34%
O=C(c1ccncc1)N1Cc2ccccc2OC2(CCOCC2)C1 | 20.5%
Cc1cccc(CNC[C@H]2Cn3cc(-c4ccccc4)nc3CO2)n1 | -23.2%
CC1N(C)C(=O)COC12CCN(Cc1nccs1)CC2 (stereo unspecified) | 69.7%
Cc1ccc(-c2cn[nH]c2C2CCCN(c3ncccn3)C2)cc1 (stereo unspecified) | 27.6%
CC(C)(C)N1CC(C(=O)NCc2cn3cccnc3n2)CC1=O (stereo unspecified) | 53.9%
Cc1nn(C)c(Cl)c1C1CCCN1C(=O)CCNc1ncccn1 (stereo unspecified) | -35.7%
OCC1(O)CCN(Cc2noc(-c3ccccc3)n2)CC1 | 20.3%
Cc1nc(Nc2ncccn2)cc(C2CCCN2C2CCOCC2)n1 (stereo unspecified) | 15.4%
Cn1cc(-c2csc(N3CCSCC3)n2)cn1 | -42.1%
O=C(c1ccnnc1)N1CCc2ncnc(C3CCOC3)c2CC1 (stereo unspecified) | 38.1%
CC(C)CCC(=O)NCCc1ccn(-c2ccccc2)n1 | 5.7%
Fc1ccc(C2CN(c3ncnc4nc[nH]c34)CCO2)cc1 (stereo unspecified) | -28.6%
O=C(CN1CCCC1Cn1cncn1)NCCOc1ccc(F)cc1 (stereo unspecified) | 42.9%
CCCc1cc(CNC2CCN(c3cc(C(C)C)nc(C)n3)CC2)on1 | 61.3%
Cc1nn(C)c(C)c1C1COCCN1C(=O)CCc1ccccc1 (stereo unspecified) | 5.7%
COc1cccc(-c2ncc(CN3C[C@H]4CC[C@@H](C3)N(C)C4=O)s2)c1 | 78.9%
CCC(C)(C)NC(=O)CN1C=Nc2ccccc2S1(=O)=O | 19.6%
CCOCC(O)CN1CCN(C(=O)c2ccccc2F)CC1 (stereo unspecified) | -35.7%
Cn1cc(NC(=O)CNC(=O)N2CCN(c3ccccc3)CC2)cn1 | 21.5%
COc1ccccc1Nc1nc2c(s1)C(=O)CN(C(=O)CC(C)C)C2 | 59%
Cc1[nH]ccc1C(=O)N1C[C@@H]2CC[C@H]1CN(S(=O)(=O)N(C)C)C2 | 21.5%
COCC(=O)N1CCC2(CC1)CNc1ccc(F)cc12 | 5.63%

SMILES | INHIBITION
Cc1ccc(SCCCNC(=O)c2cn(C3CCC(N)CC3)nn2)cc1 (stereo unspecified) | -164%
Cc1oc(-c2ccco2)nc1CNC1CCCN(c2cccnn2)C1 (stereo unspecified) | -21.55%
CCOCC1CN(C(=O)Cc2ccccn2)Cc2cn(C)nc21 (stereo unspecified) | 51.2%
CN1CC(c2ccccc2)CC12CCN(C(=O)c1ccc(Cl)cn1)CC2 (stereo unspecified) | 28.5%
CC(C)c1nc(CN2CCC(c3ccnn3CCO)CC2)no1 | 38.5%
O=C(c1ccc2sccc2c1)N1CCC(C(=O)O)(n2cccn2)CC1 | -16.6%
COc1ccc(C[C@H]2CN(C(=O)CS(C)(=O)=O)CC[C@H]2OC)cc1 | 33.4%
CC(C)CC(NC(=O)Nc1ccc(F)c(Cl)c1)C(=O)O (stereo unspecified) | -20.3%
CC(C)C(=O)N1CCC[C@]2(C(=O)N(C)C)CN(c3ccccn3)C[C@@H]2C1 | -28%
CN(Cc1cc(=O)c(O)co1)C1CCCN(c2ccccc2)C1 (stereo unspecified) | 7.93%
Cc1nc(CN2CCc3ncnc(C)c3CC2)cs1 | 56.3%
CN(Cc1ccco1)C[C@H]1OC[C@@H]2CCN(Cc3cccnc3)C[C@@H]21 | 41.4%
O=C(NCC1CC1)N1CCN(Cc2ccc3c(c2)OCCO3)CC1 | 13.9%
CCc1ncc(C(=O)N2CCCC2Cn2cccn2)s1 (stereo unspecified) | 49.8%
CCc1cc(C(F)(F)F)c2c(C3CCN(C(=O)COC)CC3)noc2n1 | 52%
COc1cccc(CC(=O)N2CCC(NCc3c[nH]nc3C)CC2)c1 | -17.35%
Cc1nn(C)cc1-c1cc(C(=O)NCC(C)(C)c2ccc(F)cc2)n[nH]1 | 5.75%
CNC(=O)CN1CC[C@H]2CN(C(=O)c3cc[nH]n3)C[C@H]2C1 | 41.1%
COc1ccc(C(=O)N2CCC(Oc3ccc(C)cc3)(C(=O)O)CC2)o1 | 14.3%
